Results taken from PubChem BioAssay (EPA / NIEHS).
Calls of active or inactive are those of the source. The calls were made as follows: active = hit-call score of the fitted dose curve at least 0.9, where 1 is the maximum; inactive = score below 0.9.

Columns and labels:
[1] = read-out: Urokinase-type plasminogen activator receptor (uPAR), PLAUR (gene 5329); assay: BSK_4H_uPAR: BioMAP Diversity Plus: 4H Assay for Urokinase-type plasminogen activator receptor (uPAR) Biomarker Activity (AID 2283030); settings: primary human endothelial cells (HUVEC); actives raise or lower the signal
Procedure, shortened: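 Human umbilical vein endothelial cells in the 4H system, 24 h after chemical dosing. Cell-surface uPAR measured by ELISA, fitted in both directions versus DMSO; cytotoxicity checked by SRB total protein in parallel cultures.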

[2] = read-out: Vascular endothelial growth factor receptor 2 (Homo sapiens) (UniProt P35968); assay: BSK_4H_VEGFRII: BioMAP Diversity Plus: 4H Assay for Vascular endothelial growth factor receptor 2 (VEGFR2) Biomarker Activity (AID 2283031); settings: primary human endothelial cells (HUVEC); actives raise or lower the signal;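 as to AC50: cell-surface VEGFR2 protein level quantified by ELISA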
Procedure, shortened: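 Primary human umbilical vein endothelial cells (4H system), 24 h exposure; cell-surface VEGFR2 measured by ELISA. Bidirectional fitting versus DMSO; cytotoxicity checked in parallel by SRB total-protein staining.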

[3] = read-out: Human Leukocyte Antigen - DR isotype (HLADR), HLA-DRA (gene 3122); assay: BSK_BE3C_HLADR: BioMAP Diversity Plus: BE3C Assay for Human Leukocyte Antigen - DR isotype (HLADR) Biomarker Activity (AID 2283032); settings: primary human bronchial epithelial cells; actives raise or lower the signal
Procedure, shortened: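 BioMAP BE3C format: human bronchial epithelium, 24 h compound treatment, ELISA detection of HLA-DR, with bidirectional analysis relative to DMSO.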

[4] = read-out: Vascular cell adhesion molecule 1 (VCAM1), VCAM1 (gene 7412); assay: BSK_4H_VCAM1: BioMAP Diversity Plus: 4H Assay for Vascular cell adhesion molecule 1 (VCAM1) Biomarker Activity (AID 2283033); settings: primary human endothelial cells (HUVEC); actives raise or lower the signal
Procedure, shortened: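 In this human endothelial (HUVEC) system, biomarker ELISA was run 24 h after compound addition, and total protein in parallel wells was assessed by SRB at 560 nm; DMSO served as negative control.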

[5] = read-out: Interferon-gamma inducible Protein 10 (IP10), CXCL10 (gene 3627); assay: BSK_BE3C_IP10: BioMAP Diversity Plus: BE3C Assay for Interferon-gamma inducible Protein 10 (IP10) Biomarker Activity (AID 2283034); settings: primary human bronchial epithelial cells; actives raise or lower the signal
Procedure, shortened: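 BE3C cells (human bronchial epithelial, primary); 24 h exposure; ELISA for IP-10; DMSO-referenced bidirectional fit.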

[6] = read-out: Monokine induced gamma interferon (MIG), CXCL9 (gene 4283); assay: BSK_BE3C_MIG: BioMAP Diversity Plus: BE3C Assay for Monokine induced gamma interferon (MIG) Biomarker Activity (AID 2283035); settings: primary human bronchial epithelial cells; actives raise or lower the signal
Procedure, shortened: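 hu bronchial epithelial 1° cells, 24 h cpd; MIG by ELISA; bidirectional fit, DMSO = baseline.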

[7] = read-out: Transforming growth factor beta 1 (TGFb1), TGFB1 (gene 7040); assay: BSK_BE3C_TGFb1: BioMAP Diversity Plus: BE3C Assay for Transforming growth factor beta 1 (TGFb1) Biomarker Activity (AID 2283036); settings: primary human bronchial epithelial cells; actives raise or lower the signal
Procedure, shortened: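 TGF-b1 measured via ELISA, 24 h after chemical dosing of human bronchial epithelial cells (BE3C). Overt cytotoxicity assessed in parallel by SRB (0.1%, TCA-fixed, 560 nm); analysis bidirectional relative to DMSO.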

[8] = read-out: Plasminogen activator inhibitor-1 (PAI1), SERPINE1 (gene 5054); assay: BSK_BE3C_PAI1: BioMAP Diversity Plus: BE3C Assay for Plasminogen activator inhibitor-1 (PAI1) Biomarker Activity (AID 2283037); settings: primary human bronchial epithelial cells; actives raise or lower the signal
Procedure, shortened: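 In this multiplexed primary-cell system, bronchial epithelial cells receive test chemical and are sampled at 24 h. PAI-1 is read by ELISA, with DMSO serving as negative control for bidirectional fitting.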

[9] = read-out: urokinase plasminogen activator (uPA), PLAU (gene 5328); assay: BSK_BE3C_uPA: BioMAP Diversity Plus: BE3C Assay for urokinase plasminogen activator (uPA) Biomarker Activity (AID 2283038); settings: primary human bronchial epithelial cells; actives raise or lower the signal;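 also: uPA protein level quantified by ELISA in cell cultures; uPA read one day after compound addition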
Procedure, shortened: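 Primary human bronchial epithelial cells, uPA measured by ELISA 24 h after dosing. Bidirectional change relative to DMSO; cytotoxicity checked in parallel cultures by sulforhodamine B total-protein staining.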

[10] = read-out: Urokinase-type plasminogen activator receptor (uPAR), PLAUR (gene 5329); assay: BSK_BE3C_uPAR: BioMAP Diversity Plus: BE3C Assay for Urokinase-type plasminogen activator receptor (uPAR) Biomarker Activity (AID 2283039); settings: primary human bronchial epithelial cells; actives raise or lower the signal
Procedure, shortened: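 Chemically treated human bronchial epithelial cells (lung primary) are assayed for uPAR by ELISA after 24 h, with data fitted in both directions using DMSO as negative control.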

[11] = read-out: Interleukin-6 (IL6), IL6 (gene 3569); assay: BSK_CASM3C_IL6: BioMAP Diversity Plus: CASM3C Assay for Interleukin-6 (IL6) Biomarker Activity for (AID 2283040); settings: primary human coronary artery smooth muscle cells; actives raise or lower the signal
[12] = read-out: Tissue plasminogen activator (tPA), PLAT (gene 5327); assay: BSK_BE3C_tPA: BioMAP Diversity Plus: BE3C Assay for Tissue plasminogen activator (tPA) Biomarker Activity (AID 2283041); settings: primary human bronchial epithelial cells; actives raise or lower the signal
Procedure, shortened: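 Using human lung primary bronchial epithelial cells, tPA was measured by ELISA 24 h after dosing; data fitted relative to DMSO.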

[13] = read-out: Interleukin-8 (IL8), CXCL8 (gene 3576); assay: BSK_CASM3C_IL8: BioMAP Diversity Plus: CASM3C Assay for Interleukin-8 (IL8) Biomarker Activity (AID 2283042); settings: primary human coronary artery smooth muscle cells; actives raise or lower the signal;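 also: IL-8 protein level quantified by ELISA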
[14] = read-out: Human Leukocyte Antigen - DR isotype (HLADR), HLA-DRA (gene 3122); assay: BSK_CASM3C_HLADR: BioMAP Diversity Plus: CASM3C Assay for Human Leukocyte Antigen - DR isotype (HLADR) Biomarker Activity (AID 2283043); settings: primary human coronary artery smooth muscle cells; actives raise or lower the signal;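 also: cell-surface HLA-DR protein level quantified by ELISA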
[15] = read-out: Macrophage colony-stimulating factor (MCSF), CSF1 (gene 1435); assay: BSK_CASM3C_MCSF: BioMAP Diversity Plus: CASM3C Assay for Macrophage colony-stimulating factor (MCSF) Biomarker Activity (AID 2283044); settings: primary human coronary artery smooth muscle cells; actives raise or lower the signal;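 also: M-CSF protein amount quantified by ELISA after 24 h exposure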
[16] = read-out: Low-density lipoprotein receptor (LDLR), LDLR (gene 3949); assay: BSK_CASM3C_LDLR: BioMAP Diversity Plus: CASM3C Assay for Low-density lipoprotein receptor (LDLR) Biomarker Activity (AID 2283045); settings: primary human coronary artery smooth muscle cells; actives raise or lower the signal;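 also: LDLR protein level on the cell surface quantified by ELISA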
[17] = read-out: Monocyte Chemoattractant Protein-1 (MCP1), CCL2 (gene 6347); assay: BSK_CASM3C_MCP1: BioMAP Diversity Plus: CASM3C Assay for Monocyte Chemoattractant Protein-1 (MCP1) Biomarker Activity (AID 2283046); settings: primary human coronary artery smooth muscle cells; actives raise or lower the signal;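 also: MCP-1 level quantified by ELISA 24 h after dosing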
[18] = BSK_CASM3C_Proliferation: Cell Proliferation Assessment in the BioMAP Diversity Plus: CASM3C Assay (AID 2283047); settings: primary human coronary artery smooth muscle cells;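 also: sulforhodamine B total protein stain as relative cell number at 560 nm; sub-confluent cells exposed 48 h before staining; fitted both ways against DMSO so gain or loss of cell number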
[19] = read-out: Monokine induced gamma interferon (MIG), CXCL9 (gene 4283); assay: BSK_CASM3C_MIG: BioMAP Diversity Plus: CASM3C Assay for Monokine induced gamma interferon (MIG) Biomarker Activity (AID 2283048); settings: primary human coronary artery smooth muscle cells; actives raise or lower the signal;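 also: MIG protein level measured by ELISA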
[20] = read-out: serum amyloid A (SAA), SAA1 (gene 6288); assay: BSK_CASM3C_SAA: BioMAP Diversity Plus: CASM3C Assay for serum amyloid A (SAA) Biomarker Activity (AID 2283049); settings: primary human coronary artery smooth muscle cells; actives raise or lower the signal;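 also: SAA protein level quantified by ELISA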

Measured: AC50

CCCN(CC)CC1COC2(CCC(C(C)(C)C)CC2)O1 (stereo not given)
active: [10] 1.77 µM | [18] 7.08 µM
inactive: all other assays above

CC(C)C1(C)N=C(c2ncccc2C(=O)O)NC1=O (stereo not given)
not listed: [1]
inactive: all other assays above

CCSC(=O)N1CCCCCC1
inactive: all assays above

CCC(C)n1c(=O)[nH]c(C)c(Br)c1=O (stereo not given)
not listed: [1]
inactive: all other assays above

O=C(Nc1ccccc1-c1ccc(Cl)cc1)c1cccnc1Cl
active: [3] 5.32 µM
not listed: [1]
inactive: all other assays above

COCC(C)N(C(=O)CCl)c1c(C)csc1C (stereo not given)
not listed: [1]
inactive: all other assays above

OC(c1ccc(Cl)cc1)(c1ccc(Cl)cc1)C(Cl)(Cl)Cl
active: [2] 20 µM | [3] 11.5 µM | [4] 28.3 µM | [5] 12.2 µM | [6] 14.5 µM | [7] 31.2 µM | [8] 13.9 µM | [12] 13.1 µM | [13] 33.4 µM | [15] 36.2 µM | [17] 35.2 µM | [18] 30.4 µM | [19] 31.3 µM | [20] 32.2 µM
inactive: [9] | [10] | [11] | [14] | [16]
